Assay results: ChEMBL document CHEMBL1201862, “PubChem BioAssay data set” (2004)
Among all 55,000 sequences or so, about 2,600 (4.7%) were called active. No stated cut-off is given here; in the data, active = GI50 up to about 1.1 µM and inactive = higher. A selection follows. Entries with a potency or affinity are not part of this list.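 Briefly, cells in 96-well plates were exposed to five compound concentrations for 48 h, and endpoints were estimated by linear interpolation. GI50: concentration for 50% inhibition of growth.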

These substances were tested on OVCAR-4 (assay: NCI tumour cell line growth inhibition, 48 h).

Row | Substance | GI50
1 | [Bis(aminomethyl)tetramethylenesilane]dichloropaltinum(II), CHEMBL2146205 | 59.8 µM
2 | [Bis(aminomethyl)tetramethylenesilane]tetrachloropaltinum(IV), CHEMBL2146189 | 19 µM
3 | CISPLATIN, CHEMBL11359 | 1.49 µM
4 | [Bis(aminomethyl)pentamethylenesilane]dichloropaltinum(II), CHEMBL2146202 | 5.46 µM
5 | cis-Bis[[(trimethylsilyl)methyl]amino]tetrachloroplatinum(IV), CHEMBL2146191 | 5.53 µM
6 | [Bis(aminomethyl)pentamethylenesilane]tetrachloropaltinum(IV), CHEMBL2146204 | 18.6 µM
7 | [Bis(aminomethyl)dimethylsilane]tetrachloroplatinum(IV), CHEMBL2146190 | 18.8 µM
8 | [Bis(aminomethyl)dimethylsilane]dichloroplatinum (II), CHEMBL2146201 | 45.8 µM
9 | [Bis(aminomethyl)ethylmethylsilane]tetrachloroplatinum(IV), CHEMBL2146192 | 10 µM
10 | mu-(1,7-nanodiamine-N,N')bis-(cis-aminedichloroplatimum (II)), CHEMBL2146215 | 40.8 µM
11 | [Bis(aminomethyl)diethylsilane]tetrachloroplatinum(IV), CHEMBL2146203 | 14.7 µM
